Results published in the antibiotic and cytotoxicity screens of Wong et al. (2023).
Hit rate of the full screen: of about 39,000 compounds, about 3,300 (8.5%) were called active. The sample holds actives, similar compounds and a random draw of the others, so the mix is not that of the screen.

Test system: HepG2
Experiment: cytotoxicity call (relative viability < 0.9)
Settings: 10 µM

SMILES | cytotoxicity call
CC(C)C[C@@](O)(CC(=O)O)C(=O)O | inactive
COCC#Cc1ccc([C@@H]2[C@@H](CO)N3C(=O)CN(C(=O)c4cccnc4)C[C@H]23)cc1 | inactive
C[C@@H]1CCCCO[C@@H](CN(C)CC2CC2)[C@H](C)CN([C@@H](C)CO)C(=O)c2cc(NC(=O)Nc3ccc(F)cc3)ccc2O1 | inactive
O=C1N[C@@H]2[C@@H](O)[C@@H](O)[C@H](O)[C@@H](CO)N2C1=O | inactive
C[C@@H]1CN([C@@H](C)CO)C(=O)c2cc(NC(=O)Nc3cccc4ccccc34)ccc2O[C@@H](C)CCCCO[C@H]1CN(C)CC1CC1 | inactive
CCS(=O)(=O)NCC[C@H]1CC[C@H](NC(=O)C2CC2)[C@H](CO)O1 | inactive
CC(C)=CCC[C@@H](C)CCO | inactive
Cc1noc(C)c1NC(=O)N[C@@H]1C=C[C@@H](CC(=O)NCCCN(C)C)O[C@H]1CO | inactive
COc1ccc(CN(C)C[C@H]2Oc3c(NC(=O)Nc4cccc5ccccc45)cccc3C(=O)N([C@H](C)CO)C[C@H]2C)cc1 | inactive
CN(C)CC(=O)N[C@H]1C=C[C@@H](CC(=O)O)O[C@@H]1CO | inactive
COc1ccc(S(=O)(=O)N(C)C[C@@H]2Oc3ccc(NC(=O)c4ccncc4)cc3CC(=O)N([C@H](C)CO)C[C@@H]2C)cc1 | inactive
CN(C)C(=O)c1ccc(-c2cccc(-c3nc(C(=O)NC4CCC4)cc4c3[C@@H](CCO)N([S@](=O)C(C)(C)C)C4)c2)cc1 | inactive
CC(C)NC(=O)Nc1cccc2c1O[C@H](CN(C)S(=O)(=O)c1ccccc1)[C@@H](C)CN([C@H](C)CO)C2=O | inactive
Cc1csc2sc(C(=O)Oc3ccc(Cl)cc3)c(C)c12 | inactive
C[C@@H]1O[C@@H](OC[C@H]2O[C@@H](Oc3c(-c4ccc(O)cc4)oc4cc(O)cc(O)c4c3=O)[C@H](O)[C@@H](O)[C@@H]2O)[C@H](O)[C@H](O)[C@H]1O | inactive
C[C@@H]1CN([C@H](C)CO)C(=O)Cc2cc(NC(=O)Nc3ccc(C(F)(F)F)cc3)ccc2O[C@@H]1CN(C)Cc1ccc(-c2ccccc2)cc1 | active
CC(=O)N[C@@H]1[C@@H](O)[C@H](O)[C@@H](CO)O[C@H]1O | inactive
C=CCC[C@@H](Cc1ccc(F)cc1)C(=O)O[C@@H](CNC(=O)[C@@H](CC=C)CC(=O)N[C@H](CO)Cc1ccccc1)c1ccccc1 | active
COc1ccc(NC(=O)Nc2cccc3c2O[C@@H](CN(C)Cc2ccc(C(=O)Nc4ccccc4N)cc2)[C@@H](C)CN([C@H](C)CO)C3=O)cc1 | inactive
C[C@@H]1CN([C@@H](C)CO)C(=O)Cc2cc(NS(=O)(=O)c3ccc(F)cc3)ccc2O[C@@H]1CN(C)S(=O)(=O)c1cn(C)cn1 | inactive

SMILES | cytotoxicity call
COC(=O)N[C@H](C(=O)N1CC2(CC2)C[C@H]1c1nc(-c2ccc3c(c2)C(F)(F)c2cc(-c4ccc5nc([C@@H]6[C@H]7CC[C@H](C7)N6C(=O)[C@@H](NC(=O)OC)C(C)C)[nH]c5c4)ccc2-3)c[nH]1)C(C)C | inactive
O=C(C[C@H]1C[C@H]2c3cc(NC(=O)Cc4ccncc4)ccc3O[C@H]2[C@@H](CO)O1)NCc1cc(F)ccc1F | inactive
C[C@H]1CCCCO[C@@H](CN(C)C(=O)Nc2cccc3ccccc23)[C@@H](C)CN([C@@H](C)CO)C(=O)c2cc(NS(=O)(=O)c3ccccc3)ccc2O1 | inactive
Cc1ccc(-c2ccc(OC(=O)c3ccccc3F)cc2)cc1 | inactive
C[C@@H]1CCCCO[C@@H](CN(C)C(=O)Nc2cccc3ccccc23)[C@H](C)CN([C@H](C)CO)C(=O)c2cc(NS(=O)(=O)c3cccs3)ccc2O1 | inactive
O=C1c2ccccc2[C@](Cc2ccccc2I)(C(=O)O)[C@H](c2ccc(CO)cc2)N1C1CCCCC1 | inactive
CNC[C@@H]1OCCCC[C@@H](C)Oc2ccc(NC(=O)CCCN(C)C)cc2C(=O)N([C@H](C)CO)C[C@H]1C | inactive
C[C@H](CO)N1C[C@H](C)[C@H](CN(C)Cc2ccc3c(c2)OCO3)OCCCC[C@H](C)Oc2ccc(NC(=O)Nc3cccc4ccccc34)cc2C1=O | active
C#CC1(OC(C)=O)CCC2C3CCC4=CC(OC(C)=O)CCC4C3CCC21C (stereo not given) | active
O=C1CO[C@H]2CN(S(=O)(=O)c3ccccc3)C[C@@H]2N1 | inactive
C[C@H](CO)N1C[C@H](C)[C@H](CN(C)C(=O)C2CCCCC2)OCCCC[C@H](C)Oc2ccc(NS(=O)(=O)c3ccccc3)cc2C1=O | inactive
C=C1C[C@]23CC[C@@H]4[C@@](C)(CCC[C@@]4(C)C(=O)O)[C@H]2CC[C@H]1C3 | active
C[C@H]1CCCCO[C@H](CN(C)Cc2ccc(Cl)c(Cl)c2)[C@@H](C)CN([C@@H](C)CO)C(=O)c2cc(NC(=O)Nc3ccc4c(c3)OCO4)ccc2O1 | active
COc1ccc(S(=O)(=O)Nc2ccc3c(c2)C(=O)N([C@@H](C)CO)C[C@@H](C)[C@H](CN(C)S(=O)(=O)c2cn(C)cn2)OCCCC[C@@H](C)O3)cc1 | inactive
CC(=O)OC1CC23CC24CCC(OC2OCC(O)C(O)C2O)C(C)(C)C4CCC3C2(C)CC3OC4(CC(C)C3C12C)OC(O)C1(C)OC41 (stereo not given) | inactive
C[C@H](CO)N1C[C@H](C)[C@H](CN(C)C(=O)Nc2ccc(C(F)(F)F)cc2)Oc2ccc(NC(=O)Nc3ccccc3)cc2CC1=O | inactive
C[C@@H]1CCCCO[C@@H](CN(C)CC2CCCCC2)[C@H](C)CN([C@H](C)CO)C(=O)c2cc(NS(=O)(=O)c3ccccc3)ccc2O1 | inactive
COc1ccc2c3c([nH]c2c1)[C@H](CO)N(C[C@]13CN(CC2CCCCC2)C1)C(=O)Nc1cccc(c1)F | active
C[C@@H]1CN(CCO[Si](C)(C)C(C)(C)C)C(=O)c2cc(NC(=O)Nc3ccccc3)ccc2O[C@@H](C)CCCCO[C@H]1CN(C)S(=O)(=O)c1ccc(F)cc1 | inactive
CC[C@H]1OC(=O)C[C@@H](O)[C@H](C)[C@@H](O[C@@H]2O[C@H](C)[C@@H](O)[C@H](N(C)C)[C@H]2O)[C@@H](CCN2C[C@H](C)C[C@H](C)C2)C[C@@H](C)C(=O)/C=C/C(C)=C/[C@@H]1CO[C@@H]1O[C@H](C)[C@@H](O)[C@@H](OC)[C@H]1OC | inactive
